The values that follow come from PubChem BioAssay.

As a reminder, the inhibition is the change of the read-out against control, counted positive when it falls.

Several values for one entry are separate records, joined by “and”; a condition that tells them apart may be missing. Equal entries are not always repeated. Activity calls are given as the source filed them.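 How the source made its calls, unless noted: active means inhibition at or above 50% relative to wild type and mutant plate controls; inactive means inhibition below 50%.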

The nature of assay [1]: inhibitors of TNFa-induced NFkB p65 translocation, primary screen, imaging, HUVEC, MLSMR starter and 10KST1 sets (AID 438;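 active means inhibition above 20% together with a positive visual image hit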;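 further: compound added about 3h40 before a 20 min TNFalpha stimulation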;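 on inhibition: signal is the nuclear over cytoplasmic p65 intensity ratio per well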). The note with it: HUVEC TNFa-induced p65 nuclear translocation; cell count: measured here: nuclei count (cytotoxicity indicator), at 2.08 µM; inhibition: at 2 µM, stronger effect = higher value, 0% TNFa-plus-vehicle, 100% no-TNFa wells.
A short description of assay [2]: reduction of polyQ htt aggregates in cells – imaging, exon1htt(103Q)mCFP cells, high-content imaging, primary screen (AID 483;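 active means visual image review flags a hit and inhibition of aggregation exceeds 20%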;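 further: compound exposure lasted 3 days before fixation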;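 on nuclei count: percent of the per-plate median nuclei count of sample wells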). The note with it: exon1htt(103Q)mCFP cell line, aggregate imaging, at 2 µM; inhibition of aggregation: stronger effect = higher value; nuclei count: measured here: cell count, toxicity.
Assay [3] in a line: endothelial E-selectin expression blockers – imaging, HUVEC, immunofluorescence, MLSMR starter and 10KST1 sets, primary screen (AID 487;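 active means visually confirmed hit in the image check and inhibition above 20%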;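 on inhibition: signal is fraction of cell area covered by stained E-selectin grains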;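 on nuclei count: 100% = median nuclei count of all wells on the same plate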). The note with it: HUVEC TNFalpha-induced E-selectin immunofluorescence imaging, at 2 µM; inhibition: stronger effect = higher value; nuclei count: measured here: cell number, toxicity.
A short description of assay [4]: Primary imaging screen for DUSP6 inhibitors that restore phospho-Erk in transfected HeLa cells, chemical complementation (AID 609;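 active means compounds giving at least 50% inhibition in the cell-based MKP-3 phosphatase rescue imaging test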;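 on inhibition: phospho-Erk level distribution per well compared with pooled transfected vehicle control wells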). The note with it: HeLa MKP-3 transfected, phospho-Erk imaging KS statistic, at 10 µM, cells stimulated with TPA for 15 min.
Assay [5] addresses Dual specificity protein phosphatase 6 (Homo sapiens) (UniProt Q16828). The assay is described as above. The note with it: HeLa MKP-3 transfected, phospho-Erk imaging KS statistic; at 10 µM; stronger effect = higher value; cells stimulated with TPA for 15 min.
The target of assay [6] is Voltage-gated potassium channel subunit beta-2 (Rattus norvegicus) (UniProt P62483). Briefly: inhibitors of rat Kvbeta2 reductase activity – biochemical, NADPH fluorescence, primary screen (AID 622;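 active means fluorescence slope higher than the sample average by over 3 SD, cut at about -0.22 in these data, passing the limit was not always enough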;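 further: slope of raw intensity against log time taken from 70 to 1610 s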). The note with it: recombinant KvBeta, 4-cyanobenzaldehyde reduction, at 10 µM, stronger effect = higher value.
Sequence of Voltage-gated potassium channel subunit beta-2 (Rattus norvegicus) (P62483 whole entry, looked up): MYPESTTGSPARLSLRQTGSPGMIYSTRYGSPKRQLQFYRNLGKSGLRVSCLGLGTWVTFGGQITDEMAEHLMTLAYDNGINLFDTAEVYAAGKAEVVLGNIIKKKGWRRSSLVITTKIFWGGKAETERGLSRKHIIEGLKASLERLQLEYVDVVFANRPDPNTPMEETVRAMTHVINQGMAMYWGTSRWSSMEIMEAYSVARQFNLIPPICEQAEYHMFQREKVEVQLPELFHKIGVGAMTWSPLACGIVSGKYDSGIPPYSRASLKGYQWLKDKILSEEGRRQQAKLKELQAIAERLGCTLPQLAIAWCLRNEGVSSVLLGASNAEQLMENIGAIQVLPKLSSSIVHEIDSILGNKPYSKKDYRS
For assay [7] the target is unchanged. Briefly: enhancers of rat Kvbeta2 NADPH turnover – biochemical, NADPH fluorescence, primary screen (AID 623;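 active means NADPH fluorescence slope more negative than the mean of all samples by about 3 SD, 99.7% confidence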;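 further: fluorescence intensity change per second fitted from 20 to 320 s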). As to conditions: Recombinant KvBeta, NADPH fluorescence decrease slope, 10 min; at 10 µM; stronger effect = lower value.
Assay [8] deals with Alpha-2C adrenergic receptor (Homo sapiens) (UniProt P18825). Briefly: compounds altering alpha2C-coupled GIRK flux – cell-based, HEK293 alpha2C/GIRK1/2, thallium flux, primary screen (AID 624;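 active means fluorescence slope after compound addition differing from the mean of all screened samples at 99.7% confidence, in either direction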;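 further: slope of fluorescence ratio to pre-addition baseline per second over 15 to 24 s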). The note with it: thallium flux BTC fluorescence, at 10 µM, actives lie on both sides.
Sequence of Alpha-2C adrenergic receptor (Homo sapiens) (P18825 whole entry, looked up): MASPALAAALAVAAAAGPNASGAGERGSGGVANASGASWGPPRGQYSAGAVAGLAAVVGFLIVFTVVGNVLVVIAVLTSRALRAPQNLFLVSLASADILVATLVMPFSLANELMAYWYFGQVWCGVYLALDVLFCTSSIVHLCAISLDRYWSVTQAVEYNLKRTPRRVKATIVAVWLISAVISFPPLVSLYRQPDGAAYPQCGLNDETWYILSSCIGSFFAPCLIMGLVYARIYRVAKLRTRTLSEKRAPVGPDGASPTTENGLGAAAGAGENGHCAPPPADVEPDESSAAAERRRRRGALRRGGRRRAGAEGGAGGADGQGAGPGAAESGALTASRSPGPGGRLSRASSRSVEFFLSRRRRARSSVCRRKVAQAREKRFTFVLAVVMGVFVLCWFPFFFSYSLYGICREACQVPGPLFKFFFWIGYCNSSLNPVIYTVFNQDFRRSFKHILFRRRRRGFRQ
Assay [9] in a line: inhibitors of larval lipid processing in zebrafish, primary screen, whole organism, PED6 fluorescence, gall bladder and intestine (AID 686;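 active means a full or partial loss of lipid-probe fluorescence in the fish gall bladder, intestine or both, judged by eye; inactive means no fluorescence loss, or compound toxic to the fish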;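 further: larvae 5 to 7 days old with five fish per well; signal comes from phospholipase A2 cleavage of quenched PED6 carried via bile; overnight exposure to compound and PED6 before scoring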). The note with it: Zebrafish larvae PED6 lipid processing, fluorescence scoring; screened at 20 µM (by protocol).
Assay [10] can be described thus: loss of swimming-algae plug formation – whole organism, Chlamydomonas reinhardtii, WT vs cilia-less mutant, absorbance, 96-well, primary screen (AID 463189).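 Further: 0% = wild type cc124 cells in DMSO and 100% = ciliumless bld1 mutant cells.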 As to conditions: Chlamydomonas reinhardtii gravitaxis, OD600 absorbance, 2 days; at 10 µM; stronger effect = higher value.
Assay [11] in a line: blockers of RIG-like receptor reporter activation – cell-based, Sendai virus stimulus, luciferase, 10K MLSCN set, TLR/RLR signaling modifier project, primary screen (AID 602276;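 active means inhibition at or above 50% at 10 µM; inactive means inhibition below 50%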;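 further: firefly luciferase from ISG56 promoter only with Renilla not read in this screen; 0% = Sendai virus plus DMSO and 100% = medium plus DMSO without virus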). As to conditions: HEK293 RL24 IRF3 luciferase reporter, at 10 µM, stronger effect = higher value. A general note: In a reporter assay the amount or activity of a reporter protein is the signal.
Assay [12] can be described thus: TLR3 IRF3 reporter activation blockers – cell-based, poly I:C stimulus, luciferase, 10K MLSCN set, primary screen (AID 602277;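 active means inhibition of the reporter signal at or above 50%; inactive means inhibition below 50%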). The note with it: HEK293-TLR3 RL24 IRF3 luciferase reporter, at 10 µM, stronger effect = higher value.
The mark [13] stands for this setting: measured here: cell density z-score.
Where [14] appears, read: measured here: nuclear c-Myc green intensity z-score.
Where [15] appears, read: measured here: nuclear pErk red intensity z-score, stronger effect = higher value.

Sequence of Dual specificity protein phosphatase 6 (Homo sapiens) (Q16828 whole entry, looked up): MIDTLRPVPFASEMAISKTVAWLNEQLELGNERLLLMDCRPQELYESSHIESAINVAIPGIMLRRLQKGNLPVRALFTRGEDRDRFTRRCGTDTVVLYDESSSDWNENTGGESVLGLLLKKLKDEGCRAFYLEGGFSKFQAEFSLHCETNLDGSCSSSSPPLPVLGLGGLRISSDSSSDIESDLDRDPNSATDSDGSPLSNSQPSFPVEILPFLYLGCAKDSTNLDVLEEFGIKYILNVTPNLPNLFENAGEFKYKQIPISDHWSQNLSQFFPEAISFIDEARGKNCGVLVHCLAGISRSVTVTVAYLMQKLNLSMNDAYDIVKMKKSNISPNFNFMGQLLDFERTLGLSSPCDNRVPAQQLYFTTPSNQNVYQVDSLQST

With `CC1(C)Cc2c(C#N)c(SCCC#N)nc(N3CCOCC3)c2CS1`, the cell count in assay [1] was found to be 632. For the same molecule, the inhibition in assay [1] is -13% (inactive); in assay [3] it was -104% (inactive); in assay [5] it was 28.6% (inactive); in assay [10], -1.16% (inactive); in [11], 15.2% (inactive); in [12], 18.7% (inactive). For the same molecule, the inhibition of aggregation in [2] was -5.8% (inactive). Also, the results for the nuclei count in assay [2] and in assay [3] were 106% and 132%, respectively. In addition, the z-score is 0.7 in assay [4] (setting [13]), -1.52 in assay [4] (setting [14]) and -1.34 in assay [4] (setting [15]). Further, the fluorescence slope in assay [6] is -0.343 (inactive). In assay [7], the NADPH fluorescence slope is -8.5e-06 (inactive). Also, the slope in assay [8] was 0.0053 (inactive). Besides, the result in [9] was inactive.
Regarding `NS(=O)(=O)c1cc2c(cc1Cl)NC=NS2(=O)=O`, the cell count in assay [1] amounted to 531. Besides, the inhibition in assay [1] is -6.4% (inactive); in assay [3], 13.8% (inactive); in [5], 23.2% (inactive); in assay [10] it was 11.8% (inactive) and 7.71% (inactive); in [11] it was -14.2% (inactive); in [12] it was -10.5% (inactive). Also, in [2], the inhibition of aggregation was -4.4% (inactive). For the same molecule, the nuclei count worked out at 92.2% in assay [2] and 108% in [3]. For the same molecule, the figures for the z-score in assay [4] (setting [13]), in assay [4] (setting [14]) and in assay [4] (setting [15]) were 0.808, 0.404 and -1.03, respectively. For the same molecule, the fluorescence slope in assay [6] is -0.492 (inactive). The NADPH fluorescence slope in [7] was -0.000201 (active). The slope in assay [8] is 0.00527 (inactive). The molecule was called inactive in assay [9].
Regarding `CC(C)[N+](C)(CCOC(=O)C1c2ccccc2Oc2ccccc21)C(C)C`, the cell count in [1] turned out to be 683. The inhibition in [1] was -4.8% (inactive); in assay [3] it was -133% (inactive); in [5] it was -2.46% (inactive); in assay [10] it was 0.683% (inactive) and 0.468% (inactive); in assay [11], 20.3% (inactive); in assay [12], 39.4% (inactive). Further, the inhibition of aggregation in assay [2] was -28.8% (inactive). The figures for the nuclei count in [2] and in [3] were 115% and 138%, respectively. For the same molecule, the z-score is -0.466 in assay [4] (setting [13]), -0.573 in assay [4] (setting [14]) and 0.578 in [4] (setting [15]). The fluorescence slope in assay [6] is -0.487 (inactive). For the same molecule, the NADPH fluorescence slope in assay [7] was 2.5e-06 (inactive). Also, the slope in assay [8] was 0.00524 (inactive). The outcome in assay [9] was inactive.
For `Cn1ccnc1SCCC#N`, the cell count in assay [1] is 569. The inhibition in assay [1] was -2.2% (inactive); in assay [3], -10.9% (inactive); in assay [5], 6.04% (inactive); in [10] it was 3.16% (inactive); in assay [11] it was 5.13% (inactive); in assay [12], 14.1% (inactive). Further, the inhibition of aggregation in assay [2] was -3.9% (inactive). Moreover, the nuclei count in assay [2] stood at 110%; in [3], 116%. In addition, the z-score in assay [4] (setting [13]) was -0.727; in assay [4] (setting [14]), 0.913; in [4] (setting [15]), -1.8. Also, the fluorescence slope in [6] was -0.51 (inactive). Further, the NADPH fluorescence slope in [7] was -0.000118 (inactive). Further, in assay [8], the slope was 0.00562 (inactive). Also, the call in assay [9] was inactive.
On to `C[C@@H]1C[C@H]2[C@@H]3CCC4=CC(=O)C=C[C@]4(C)[C@@]3(F)[C@@H](O)C[C@]2(C)[C@@]1(O)C(=O)COP(=O)(O)O`, for which, in assay [1], the cell count was 525. The inhibition was -10.3% (inactive) in assay [1]; -15.3% (inactive) in assay [3]; 25.1% (inactive) in [5]; 31.6% (inactive) in assay [10]; -1.94% (inactive) in assay [11]; 31.9% (inactive) in assay [12]. Besides, in assay [2], the inhibition of aggregation is -19.8% (inactive). The nuclei count in [2] turned out to be 49.4%; in assay [3] it was 98.8%. In addition, the z-score is 0.835 in assay [4] (setting [13]), 0.378 in assay [4] (setting [14]) and -0.291 in assay [4] (setting [15]). Further, the fluorescence slope in assay [6] was -0.516 (inactive). In addition, in assay [7], the NADPH fluorescence slope is -5.2e-05 (inactive). Further, the slope in assay [8] was 0.00437 (inactive). Also, in assay [9], the molecule was classed as inactive.
